Screens deposited in PubChem by National Center for Advancing Translational Sciences (NCATS).
Hits are enriched below; roughly 19% of the tested compounds scored in any of these assays.
HT1080-NT tox: qHTS for induction of synthetic lethality in tumor cells producing 2HG: qHTS for the HT-1080-NT fibrosarcoma cell line; Potency, µM (series often up to 46.1 µM), inactives show at the top dose activity, negative = less viability, usual class: cytotoxic; actives 1.6% (n = 360,000); HT-1080-NT fibrosarcoma viability, CellTiter-Glo ATP luminescence, 48 h;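 also: NT is the 2HG producing partner of a matched IDH1 knockdown line; potency is read from the fitted curve at half-maximal effect; 0% = DMSO-treated cells and -100% = media-only wells without cells; nearly all actives have a fitted effect of over 55% in size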
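A 48-hour cytotoxicity screen used HT-1080-NT cells plated 2 hours before compound delivery. ATP-based CellTiter-Glo luminescence measured viability, normalized to DMSO and no-cell controls.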
TDP1 cell CPT: qHTS for Inhibitors of human tyrosyl-DNA phosphodiesterase 1 (TDP1): qHTS in cells in presence of CPT; chicken DT40 Tdp1-/-;hTDP1 cells + 20 nM CPT, ATP luminescence, 48 h; Potency, µM (series often up to 46.2 µM), inactives show at the highest dose activity change, negative = growth inhibition, actives largely listed as inhibitors; actives 12% (n = 420,000); AID 686979, 2013; also: potency is read from the fitted curve at half-maximal effect; nearly all actives have a fitted effect of over 55% in size
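Chicken DT40 Tdp1-/- cells stably complemented with human TDP1 were seeded at 400 cells/well in medium containing 20 nM camptothecin, exposed to pin-transferred compounds, and grown at 37 °C for at least 48 hr. Viability was read as ATP luminescence.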
IL1B secr inh: qHTS for Inhibitors of Inflammasome Signaling: IL-1-beta AlphaLISA Primary Screen. actives 4.7% (n = 360,000). THP-1 LPS/ATP IL-1B secretion, AlphaLISA, 16 h; active compounds read low. activity change, % at 57.5 µM; in the data active = activity change below about -50%; inconclusive = mostly about -30% to -49%
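THP-1 cells pretreated 1 hr with compounds (up to 57.5 uM final), then stimulated with LPS (250 ng/mL final) plus ATP (1.25 mM final); secreted IL-1B measured by AlphaLISA after 16 hr, decreased signal indicating inhibition.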
HT1080 IDH1KD tx: qHTS for induction of synthetic lethality in tumor cells producing 2HG: qHTS for the HT-1080-IDH1KD cell line; HT-1080 IDH1 knockdown viability, ATP luminescence, 48 h; Potency, µM (titrated, usually from 46.1 µM), for inactives: top-dose activity, negative = toxicity, usual class: cytotoxic; actives 2% (n = 360,000); AID 686971, 2013;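 also: potency is read from the fitted curve at half-maximal effect; 0% = DMSO wells and -100% = cell-free medium wells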
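Viability of IDH1-knockdown HT-1080 fibrosarcoma cells was assessed by CellTiter-Glo after 48 h at 37 °C with titrated compound; concentration-effect curves were classified by fit quality and response size.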
DT40 TDP1 no CPT: qHTS for Inhibitors of human tyrosyl-DNA phosphodiesterase 1 (TDP1): qHTS in cells in absence of CPT; actives 15% (n = 420,000); Potency, µM (highest dose often 46.2 µM), for the others: top-dose activity change, negative = growth inhibition, usual class: inhibitors; DT40 Tdp1-/- hTDP1 cells, no CPT, ATP luminescence, 48 h; AID 686978, 2013; also: potency is read from the fitted curve at half-maximal effect; nearly all actives have a fitted effect of over 55% in size
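No-CPT arm: Tdp1-/-;hTDP1 DT40 cells (400/well) plus compounds, incubated ≥48 hr at 37 °C. Readout CellTiter-Glo luminescence.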
ELG1 DNA repair: qHTS screen for small molecules that inhibit ELG1-dependent DNA repair in human embryonic kidney (HEK293T) cells expressing luciferase-tagged ELG1; Potency, µM (top dose mostly 46.1 µM), for inactives: top-dose activity change, negative = inhibition, most hits filed as inhibitors; actives 2.3% (n = 330,000); HEK293T ELG1-luciferase reporter, luminescence, 16 h; DNA damage induced by 5-fluorouridine; also: potency is read from the fitted curve at half-maximal effect; nearly all actives have a fitted effect of over 55% in size
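Cells (2,000 per well) received 5-fluorouridine plus test compound or DMSO and were incubated 16 hr at 37 °C, 5% CO2. Luciferase activity was read by luminescence 30 min after ONE-Glo addition; signal suppression marked inhibition of damage-induced ELG1 function.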
* = called active by the depositor; u = inconclusive; x = no result shown. Unless noted, calls follow the shape of the dose curve; as a rule, active = well fitted curve in the direction sought with a large enough effect; inconclusive = small, poorly fitted or top-dose-only effect, or another doubt; inactive = no such curve, though single readings can be large; an effect the other way counts as inactive or inconclusive. Unless noted, % is scaled to controls: 0 for no effect and ±100 for the full control effect.

SMILES | HT1080-NT tox | TDP1 cell CPT | IL1B secr inh | HT1080 IDH1KD tx | DT40 TDP1 no CPT | ELG1 DNA repair
CCOc1ccc(OCC)c(S(=O)(=O)NCCOC23CC4CC(CC(C4)C2)C3)c1 | -3% | u | -2 | -29% | 13µM* | u
CCCCN(Cc1ccccc1)S(=O)(=O)c1ccc2c(c1)CC(C)N2C(=O)CC (stereo not drawn) | x | 23µM* | x | x | u | x
Cc1cccnc1NC(=O)c1ccc(C(=O)c2ccccc2)cc1 | -3% | -4% | 11 | -2% | 3% | u
COc1cccc(/C=N\NC(=O)C2C(=O)NCC2c2ccccc2)c1O (stereo not drawn) | -29% | u | 44 | u | 23µM* | u
COc1cccc(NC(=S)NC2CC(C)CC(C)(C)C2)c1 (stereo not drawn) | -15% | 21µM* | 6 | -16% | 23µM* | x
CC(C)NC(=O)N1CCC2(CC1)CCN(C(=O)c1ccncc1)CC2 | x | 5% | x | x | 2% | x
COC(=O)c1ccc(N/C=C/C(=O)c2ccc(OC)c(OC)c2)cc1 | 6% | 7% | 0 | -5% | 0% | u
O=C(Cc1ccccc1)NC(NC(=O)Cc1ccccc1)c1cccc([N+](=O)[O-])c1 | u | u | 57 | u | 18µM* | 12%
CC(=O)N1c2ccc(S(=O)(=O)N(C)c3cc(C)ccc3C)cc2CC1C (stereo not drawn) | 1% | u | 39 | 6% | 23µM* | -2%
COC(=O)c1ccccc1NC(=O)Cn1ncc2c(C)n(Cc3ccc(F)cc3)c(C)c2c1=O | x | 21µM* | x | x | u | x
CCC(C)(C)C1CCC2(CC1)NC(=O)N(CC(=O)NCCc1ccc(OC)c(OC)c1)C2=O (stereo not drawn) | -8% | u | -27 | -16% | 12µM* | u
O=C(COC(=O)C1CC1)NC(=O)c1ccccc1 | 0% | u | 18 | 6% | -6% | 7%
Cc1nc(SCC(=O)Nc2ccccc2Cl)cc(-c2ccccc2)n1 | x | -5% | x | x | -18% | x
Cc1ccc(COC(=O)c2nn(C)c(=O)c3ccccc23)cc1 | -16% | u | 41 | u | 13µM* | u
Cc1ccc(NC(=O)c2ccncc2)cc1S(=O)(=O)N(C)C | 7% | 1% | 29 | 7% | -17% | 15%
O=C(/C=C/[C@H]1O[C@@H](n2ccc(=O)[nH]c2=O)[C@H](O)[C@@H]1O)NCc1cccnc1 | 18% | 7% | 45 | 26% | 24% | x
COC(=O)N1CCC[C@@]2(CCN(c3ccccn3)C2)C1 | x | 2% | x | x | -16% | x
C[C@H]1CN([C@@H](C)CO)C(=O)c2cc(-c3cccc(F)c3)cnc2O[C@H]1CN(C)C(=O)c1cnccn1 | 0% | -11% | -14 | 2% | -12% | x
O=C(NN1C(=O)/C(=C\c2cccnc2)SC1=S)C(c1ccccc1)c1ccccc1 | -2% | u | 7 | -13% | 26µM* | -3%
Cc1nn(-c2ccccc2)c(-n2cccc2)c1C(=O)NCc1ccccc1Cl | x | 21µM* | x | x | 26µM* | x
O=c1c2oc3ccccc3c2n(Cc2ccccc2F)c(=O)n1Cc1ccc2c(c1)OCO2 | x | 0% | x | x | u | x
O=C1c2ccccc2-c2onc3ccc(NCCCn4ccnc4)c1c23 | u | 15µM* | -97* | u | u | u
CCOC(=O)N1C2=NC(C(=O)OC)=C(C(=O)OC)[C@@H]3N(Cc4ccccc4)c4ccccc4[C@]23C[C@H]1C(=O)OC | 6% | 18µM* | 18 | 9% | u | x
